Assay results published in the supplement of paper PMC12669032.
A number with no mark means an inactive call.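 The calls were made as follows: active = AUC reduced over 20% with Padj below 0.05 in at least 2 of 3 replicates; inactive = otherwise.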

How the values were obtained:
Test in all cases: growth AUC relative to DMSO control (median of replicates) (fraction); higher = more growth (less inhibition), active = hit call of the paper
Settings in all cases: 20 µM; 24 h
Coprococcus comes = test system: Coprococcus comes
Procedure, shortened: (§1)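 For each compound at 20 µM (1% DMSO), gut bacterial monocultures seeded at OD600 0.05 grew anaerobically in mGAM at 37 °C in round-bottom 96-well plates. Hourly OD600 readings over 24 h gave growth curves whose minimum OD was set to 0. Area under these curves was normalised to the plate median of solvent-only wells, or to row and column medians on the industrial chemical plate. Values are medians of three biological replicates grown on separate days.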

Escherichia coli ED1a = test system: Escherichia coli ED1a
Procedure, shortened: as §1

Escherichia coli IAI1 = test system: Escherichia coli IAI1
Procedure, shortened: as §1

Eubacterium rectale = test system: Eubacterium rectale
Procedure, shortened: as §1

[1] = test system: Fusobacterium nucleatum subsp. animalis
Procedure, shortened: as §1

Lactobacillus gasseri = test system: Lactobacillus gasseri
Procedure, shortened: as §1

Lactobacillus paracasei = test system: Lactobacillus paracasei
Procedure, shortened: as §1

Odoribacter splanchnicus = test system: Odoribacter splanchnicus
Procedure, shortened: as §1

[2] = test system: Parabacteroides distasonis
Procedure, shortened: as §1

Parabacteroides merdae = test system: Parabacteroides merdae
Procedure, shortened: as §1

Roseburia intestinalis = test system: Roseburia intestinalis
Procedure, shortened: as §1

Streptococcus salivarius = test system: Streptococcus salivarius
Procedure, shortened: as §1

| Structure (SMILES) | growth AUC (Coprococcus comes) | growth AUC (Escherichia coli ED1a) | growth AUC (Escherichia coli IAI1) | growth AUC (Eubacterium rectale) | growth AUC [1] | growth AUC (Lactobacillus gasseri) | growth AUC (Lactobacillus paracasei) | growth AUC (Odoribacter splanchnicus) | growth AUC [2] | growth AUC (Parabacteroides merdae) | growth AUC (Roseburia intestinalis) | growth AUC (Streptococcus salivarius) |
| --- | --- | --- | --- | --- | --- | --- | --- | --- | --- | --- | --- | --- |
| CCCSP(=S)(OCC)Oc1ccc(Cl)cc1Cl (stereo not given) | 1 | 1.05 | 1.01 | 1.04 | 1.11 | 1.01 | 0.984 | 0.778 | 0.984 | 1.01 | 1.08 | 0.973 |
| O=[N+]([O-])c1ccccc1 | 1.03 | 1.01 | 1.01 | 1.07 | 1.07 | 1 | 0.994 | 1.08 | 1.03 | 1.03 | 0.963 | 1.01 |
| CC(C)N(C(=O)COc1nnc(C(F)(F)F)s1)c1ccc(F)cc1 | 0.988 | 1.03 | 1.01 | 1.1 | 1.05 | 1.04 | 1.02 | 1 | 0.937 | 0.986 | 1.01 | 0.949 |
| COC(=O)C(Cl)Cl | 0.986 | 1 | 0.989 | 1 | 1.07 | 0.919 | 0.938 | 1.01 | 0.998 | 1 | 0.918 | 0.985 |
| Cc1cc(Cl)ccc1OC(C)C(=O)O (stereo not given) | 0.984 | 1.01 | 1.02 | 0.978 | 0.945 | 1.12 | 0.945 | 0.942 | 0.966 | 1.02 | 1.03 | 1.01 |
| C[C@@H](Oc1ccc(Oc2nc3ccc(Cl)cc3o2)cc1)C(=O)O | 1.04 | 1.01 | 1.02 | 1.07 | 1.01 | 0.968 | 0.983 | 1.09 | 1.03 | 1.03 | 1.04 | 0.925 |
| CCCN(CCOc1c(Cl)cc(Cl)cc1Cl)C(=O)n1ccnc1 | 0.487 (active) | 1.01 | 1.01 | 0.591 (active) | 1 | 1.11 | 1.17 | 0.94 | 0.871 | 0.843 | 0.8 | 0.984 |
| O=[N+]([O-])c1c(Cl)c(Cl)c(Cl)c(Cl)c1Cl | 0.821 | 1 | 1.01 | 0.909 | 0.942 | 1.16 | 0.945 | 0.946 | 0.969 | 0.942 | 0.993 | 1 |
| CC1(C)C(/C=C(\Cl)C(F)(F)F)C1C(=O)OC(C#N)c1cccc(Oc2ccccc2)c1 (stereo not given) | 1.01 | 1.05 | 1.02 | 1.03 | 1.12 | 0.895 | 1.08 | 0.878 | 1.03 | 1.03 | 0.952 | 0.981 |
| NC(=S)c1c(Cl)cccc1Cl | 1.01 | 0.994 | 0.979 | 1.22 | 0.822 | 0.884 | 0.953 | 0.985 | 0.965 | 0.887 | 1 | 0.943 |
| CON(C)C(=O)Nc1ccc(Cl)cc1 | 1.02 | 1.01 | 1 | 0.999 | 0.96 | 1.04 | 0.97 | 0.998 | 1.02 | 1.02 | 1.02 | 1.04 |
| NCP(=O)(O)O | 1.02 | 1.02 | 1.04 | 1.01 | 0.965 | 1.09 | 1.02 | 1.02 | 1.04 | 1.02 | 1.04 | 1.02 |
| O=c1oc2ccccc2c(O)c1C1CCCc2ccccc21 (stereo not given) | 0.966 | 1.04 | 1.04 | 1.08 | 1.05 | 1 | 0.894 | 0.959 | 0.805 | 0.994 | 1 | 1.01 |
| c1coc(-c2nc3ccccc3[nH]2)c1 | 1.02 | 1.01 | 0.986 | 1.09 | 0.985 | 0.949 | 0.997 | 0.879 | 0.977 | 0.961 | 1.04 | 0.984 |
| CCOCCN(C(=O)CCl)C(=C(C)C)c1ccccc1 | 0.999 | 0.98 | 0.976 | 0.982 | 0.986 | 0.935 | 1.01 | 0.978 | 0.955 | 1 | 1.03 | 0.993 |
| CNC(=O)c1cc(C#N)cc(C)c1NC(=O)c1cc(Br)nn1-c1ncccc1Cl | 0.996 | 1.01 | 1.02 | 0.972 | 0.88 | 1.12 | 1.02 | 0.99 | 1.02 | 0.983 | 0.961 | 1.04 |
| CC(Oc1ccc(Oc2ncc(C(F)(F)F)cc2Cl)cc1)C(=O)O (stereo not given) | 0.99 | 1.02 | 0.987 | 0.977 | 1.01 | 0.922 | 0.876 | 1.04 | 0.978 | 0.976 | 1.03 | 0.981 |
| Cc1nc(N(C)C=O)nc(OC(=O)N(C)C)c1C | 0.995 | 0.975 | 0.954 | 1.03 | 1.06 | 0.976 | 0.985 | 0.981 | 1.04 | 0.982 | 0.964 | 0.999 |
| CCCN(CCC)C(=O)SCc1ccccc1 | 1.01 | 1.01 | 0.985 | 1.09 | 1.01 | 1.02 | 0.963 | 1.08 | 0.89 | 0.998 | 0.984 | 1 |
| Cc1cc(Cl)ccc1O[C@H](C)C(=O)O | 1.01 | 1 | 0.98 | 1.06 | 1.08 | 0.873 | 0.979 | 1.1 | 0.961 | 0.956 | 0.898 | 0.988 |
| CCc1cnc(C2=NC(C)(C(C)C)C(=O)N2)c(C(=O)O)c1 (stereo not given) | 0.975 | 0.995 | 1 | 0.962 | 0.981 | 1.04 | 0.924 | 0.961 | 0.989 | 1.01 | 1.02 | 1.02 |
| CC(C)(C)c1ccc(CCOc2ncnc3ccccc23)cc1 | 0.98 | 0.976 | 0.973 | 0.905 | 0.887 | 0.924 | 0.942 | 0.834 | 0.795 (active) | 0.934 | 0.901 | 0.975 |
| CC(C)OC(=O)Nc1ccccc1 | 1.03 | 0.994 | 1.01 | 0.991 | 1.02 | 1.13 | 1.04 | 0.962 | 1.01 | 1 | 1.06 | 1.01 |
| CC1(C)C(C=C(Cl)Cl)C1C(=O)OCc1cccc(Oc2ccccc2)c1 (mixture of isomers) | 0.964 | 1.02 | 0.98 | 0.911 | 0.954 | 0.864 | 1.01 | 0.977 | 1 | 0.951 | 0.921 | 0.979 |
| OC(Cc1ccccc1Cl)(Cn1[nH]cnc1=S)C1(Cl)CC1 (stereo not given) | 0.932 | 1.02 | 1.04 | 0.897 | 1.02 | 1.01 | 1.04 | 0.825 | 0.916 | 0.894 | 0.978 | 0.959 |
